{"source": "PubChem BioAssay AID504545", "about": "(Broad Institute, 2011)", "note": "Entries with a potency or affinity are not part of this list. Results filed as inconclusive are left out. The source made the active and inactive calls. No rule for the calls is given here.", "data": [{"molecular_target": "Cyclin-dependent kinase 5 activator 1 (Homo sapiens) + Cyclin-dependent kinase 5 (Homo sapiens) (UniProt Q15078+Q00535)", "sequence (Q00535 whole entry, looked up)": "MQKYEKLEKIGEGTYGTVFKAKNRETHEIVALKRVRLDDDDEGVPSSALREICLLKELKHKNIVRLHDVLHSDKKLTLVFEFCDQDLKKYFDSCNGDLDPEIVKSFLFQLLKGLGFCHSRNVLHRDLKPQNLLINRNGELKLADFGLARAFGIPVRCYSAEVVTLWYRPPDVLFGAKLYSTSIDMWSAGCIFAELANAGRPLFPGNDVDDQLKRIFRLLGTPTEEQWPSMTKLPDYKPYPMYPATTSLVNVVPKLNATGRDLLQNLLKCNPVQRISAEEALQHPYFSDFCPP", "sequence (Q15078 whole entry, looked up)": "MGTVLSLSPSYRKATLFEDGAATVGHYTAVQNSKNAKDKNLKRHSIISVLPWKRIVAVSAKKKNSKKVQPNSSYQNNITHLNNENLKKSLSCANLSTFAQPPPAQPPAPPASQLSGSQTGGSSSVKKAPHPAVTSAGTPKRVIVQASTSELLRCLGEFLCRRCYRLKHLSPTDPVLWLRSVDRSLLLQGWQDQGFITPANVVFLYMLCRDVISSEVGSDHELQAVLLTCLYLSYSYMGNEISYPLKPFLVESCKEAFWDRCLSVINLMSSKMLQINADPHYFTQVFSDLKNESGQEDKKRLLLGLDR", "experiment": "blockade of human CDK5 activity – biochemical, cherry-picked samples, set 2, dose response (AID 504545)", "conditions": "CDK5/p35 kinase activity, biochemical plate reader; series mostly up to 30 µM; activity change, negative = inhibition: at the top concentration", "values": [{"smiles": "NC(=O)c1c(Br)n(C2OC(CO)C(O)C2O)c2ncnc(N)c12", "note": "(centres undefined)", "activity change, negative = inhibition": "-11% (inactive)"}, {"smiles": "Nc1ncnc2c1ccn2[C@@H]1O[C@H](CO)[C@@H](O)[C@H]1O", "activity change, negative = inhibition": "1.79% (inactive)"}, {"smiles": "Nc1ccc(CC2=NCCN2)cc1", "activity change, negative = inhibition": "-11.6% (inactive)"}, {"smiles": "COc1cc2c(ccc3c4cc(OC)c(OC)cc4c[n+](C)c23)cc1O", "activity change, negative = inhibition": "-2.52% (inactive)"}]}]}
